Results filed as inconclusive are left out. Active and inactive are the calls of the source. The call rests on the fitted dose curve; in most records, active means well fitted inhibition curve with a large enough effect; inconclusive means small, poorly fitted or top-dose-only effect, or effect the other way; inactive means no such curve, though single readings can be large or run the other way.
Assay: Confirmation Concentration-Response Assay for lipid storage modulators: for probe SAR
Conditions: Drosophila S3 cells, BODIPY lipid droplet fluorescence, 18-24 h; series mostly up to 46.1 µM
Summary of the method: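 Laser-scanning cytometry read BODIPY 493/503 lipid-droplet intensity and its ratio to CellTracker Red cell signal. Beforehand, 5,000 cells/well were exposed 18–24 h at 24 °C to test compound with oleic acid (1 µL, 400 µM). 20 µM Triacsin C defined full inhibition.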
In the case of `CCOC(=O)C1CCN(C(=O)C(C)(C)NC(=O)Nc2ccccc2Cl)CC1`, the Potency is reported as 628 nM (active).
In the case of `O=C(CSc1nnc(NCc2ccccc2)s1)Nc1nc(-c2ccc(F)c(F)c2)cs1`, the Potency is reported as 1250 nM (active).
With `O=C(NC1CCCc2c1cnn2-c1ccc(F)cc1F)c1cnccn1` (stereo unspecified) the Potency was 250 nM (active).
For `CCOC(=O)C1CCN(C(=O)C2(NC(=O)Nc3ccccc3Cl)CCCCC2)CC1`, the Potency was 1440 nM (active).
For `O=C(NCCc1ccc2c(c1)OCO2)c1cc2sccc2n1Cc1ccccc1`, the Potency was “inactive”.
For `CCOc1ccc(CCNC(=O)c2cc3c(s2)CCC3)cc1OCC`, the Potency was 560 nM (active).
